# Ba/F3 V617F tox = loss of viability in JAK2V617F-driven Ba/F3 cells; Ba/F3 EpoR-JAK2V617F viability, ATP luminescence; inhibition, % at 5.6 µM; 220,000 tested, 1.1% active; AID 1446;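 active = inhibition above the campaign mean plus 3 SD over all tested compounds, cut at about 24% in these data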;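 also: cytokine-independent growth of Ba/F3 cells driven by EpoR plus mutant JAK2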
# aSyn UTR inh = MLPCN primary screen, SNCA 5' untranslated region. 300,000 tested, 0.82% active. inhibition, % (tested at 7.5 µM). AID 1813. alpha-synuclein 5'UTR reporter, inhibitor activity; in the data active = inhibition above about 60%; inconclusive = no clear call, values can overlap the other calls;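 also: H4 neuroglioblastoma cells stably carrying SNCA 5'UTR luciferase fusion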
# IEC-6 tox = kills IEC-6 intestinal cells in KLF5 counter-screen; inhibition, % at 5 µM; 290,000 tested, 0.78% active; IEC-6 cytotoxicity, luminescence viability; in the data active = inhibition above about 22%
# KLF5 inhibitor = suppresses KLF5 promoter-driven expression; DLD-1 KLF5 promoter-luciferase reporter, luminescence; inhibition, % at 5 µM; 290,000 tested, 0.23% active;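 active = inhibition above a per-plate limit of that plate's mean compound inhibition plus 3 SD, cut at about 60% in these data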;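 also: higher means less KLF5 promoter-driven luciferase light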
# APP 5UTR inh = APP translation inhibition; SH-SY5Y APP 5'UTR-luciferase reporter, luminescence; inhibition, % at 2 µM; 190,000 tested, 0.82% active; AID 1285;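 active = inhibition above a set limit, derived from the sample mean plus 3 SD, cut at about 45% in these data; inconclusive = one replicate passes the limit while the other fails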
# BaF3 parental = parental Ba/F3 viability inhibition as JAK2V617F counter-screen; CellTiter-Glo ATP luminescence; inhibition, % at 5.6 µM; 220,000 tested, 1.1% active; AID 1486;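 active = inhibition above a per-campaign cutoff, the mean inhibition of all tested compounds plus 3 SD, cut at about 27% in these data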
# A number is an active result; 0 = inactive; ? = inconclusive; - = no result given. Hits are enriched below; roughly 2.1% of the tested compounds scored in any of these assays.
SMILES,Ba/F3 V617F tox,aSyn UTR inh,IEC-6 tox,KLF5 inhibitor,APP 5UTR inh,BaF3 parental
Cc1ccc(NC(=S)N2CCN(S(C)(=O)=O)CC2)cc1Cl,-,0,0,0,-,-
OCC1OC(n2nc3ccccc3n2)C(O)C(O)C1O (configuration not stated),0,0,0,0,0,28
CC(=O)c1sc(N/N=C\c2c(O)ccc3ccccc23)nc1C,-,0,-,-,-,-
Cc1cc(C)c2nc(NNC(=O)c3ccc(S(=O)(=O)N4CCc5ccccc5C4)cc3)sc2c1,0,75.3,0,0,0,0
COc1cc(C(=O)NCC(=O)NCC2COc3ccccc3O2)cc(OC)c1OC (configuration not stated),-,0,-,-,-,-
CCOc1ccc(-n2c(C)cc(/C=N/NC(=O)C(N)=O)c2C)cc1,0,0,0,0,0,0
CCN(C(=O)c1cccc(S(=O)(=O)N2CCCCC2)c1)C1CCS(=O)(=O)C1 (configuration not stated),-,0,-,-,-,-
CCOc1cnn(-c2cc(Oc3ccc(C)cc3)ncn2)c(=O)c1Cl,0,0,0,0,74,0
Cc1cc(C)n(C(=O)/C(C#N)=N/Nc2cc(Cl)cc(Cl)c2)n1,0,0,0,0,0,0
C/C(N)=C(/C#N)C(=O)CSc1nnc(COc2ccccc2Cl)o1,0,0,0,0,0,95
CC(=O)Nc1ccc(NC(=O)C(C)OC(=O)C2CCN(S(=O)(=O)c3cccs3)CC2)cc1 (configuration not stated),0,0,0,0,-,0
CCN1CCN(c2ccc(S(=O)(=O)N3CCCCC3)cc2NC(=O)c2ccc(C)o2)CC1,-,0,-,-,-,-
O=C(Cc1ccccc1)Nc1scc(-c2ccccc2)c1C(=O)N1CCOCC1,0,0,0,0,0,0
O=C1C(Cl)=C(NCCN2CCCCC2)C(=O)c2ccccc21,0,?,41.8,0,95.1,0
Cc1ccc2oc(/N=C(\N)NC(=O)C(C)(C)C)nc2c1,0,96.1,0,0,-,0
Cc1ccc(NC2=C(Cl)C(=O)OC2OC(C)C)c(C)c1 (configuration not stated),0,69.2,0,0,0,0
O=c1[nH]c(=O)n(-c2ccccc2)c2c1C(C(F)(F)F)(C(F)(F)F)N=C(C1CCCCC1)N2,0,0,0,0,0,40
Cc1ccc(-c2cc(=O)c3cc(C)ccc3[nH]2)cc1,0,0,0,0,0,0
CCS(=O)(=O)c1ccc(O)c(NC(=O)c2cc(OC)c(OC)c(OC)c2)c1,0,0,0,0,0,0
CN1CCN(C(=O)c2cc(Br)cn2C)CC1,-,0,0,0,-,-
COc1cccc(C(=O)Nn2cnnc2)c1OC,-,0,0,0,-,-
Cc1cc(OCC(=O)Nc2ccncc2)cc(C)c1Cl,-,0,0,0,-,-
COc1ccc(-c2c[n+]3c(n2-c2ccccc2)CCCCC3)cc1,76,0,0,0,0,64
COc1ccc(C(=O)c2c(C(F)(F)F)oc3c2C(=O)c2ccccc2C3=O)cc1OC,0,111.2,0,0,0,0
N=C1S/C(=C\c2ccc(-c3cccc(Cl)c3)o2)C(=O)N1c1nccs1,0,0,0,0,0,0
SMILES,Ba/F3 V617F tox,aSyn UTR inh,IEC-6 tox,KLF5 inhibitor,APP 5UTR inh,BaF3 parental
Cc1cccc(N2CC(O)(c3cccs3)[N+]3=C2CCCC3)c1 (configuration not stated),26,0,0,0,0,36
COc1ccc(C2=NN(CC(=O)Nc3ccccc3C)C(=O)CC2)cc1,0,0,0,0,-,57
Cc1ccc2[nH]c3c(c2c1)CN(C(=O)CN1CCN(c2cccc(C)c2C)CC1)CC3,0,0,0,0,0,0
Cn1ccnc1-c1ccc(-c2nccn2C)cc1,-,0,0,0,-,-
CCn1c(C)nc2cc(C(=O)N/N=C(\C)c3ccc(OC)cc3O)ccc21,0,83.9,0,0,0,0
COc1cc(NC(=O)c2ccccc2)ccc1NC(=O)c1cc2ccccc2o1,-,0,0,0,-,-
Cc1ccc(C(=O)C[n+]2cc(-c3ccc(C)cc3)n3c2CCCCC3)cc1,102.1,0,0,0,0,88.9
O=C(NC(c1ccccc1)c1cc(Cl)c2cccnc2c1O)c1cccnc1 (configuration not stated),0,99.7,0,0,-,0
O=C(CCN1C(=O)c2ccccc2S1(=O)=O)Nc1ccc2c(c1)OCCO2,0,0,0,0,0,0
Cc1cc(C(C)(C)C)cc(C)c1Cn1c2[n+](c3ccc(C(F)(F)F)cc31)CCCCC2,49,0,0,0,0,53
O=C(N/N=C/c1ccc(Cl)cc1)c1sccc1OCc1ccc(F)cc1,71.9,72.5,0,0,-,46.7
COc1ccccc1C(=O)Nc1nc2ccc(S(C)(=O)=O)cc2s1,0,0,0,0,0,0
CC(=O)c1ccccc1NC(=O)c1ccc(N2CCCC2=O)cc1,-,0,-,-,-,-
Cc1ccc(C)c(N2CCN(C(=O)c3ccc(N4CCOCC4)c([N+](=O)[O-])c3)CC2)c1,-,0,0,0,-,-
COC(=O)c1ccccc1NC(=O)N[C@@H](C)C(=O)OC,0,0,0,0,76.2,0
COc1ccccc1C(=O)NNC(=S)NC(=O)c1cc(OC)c(OC)c(OC)c1,0,72.5,0,0,0,0
CC(OC(=O)Cn1cnc2c1c(=O)n(C)c(=O)n2C)C(=O)Nc1ccc(Cl)cc1 (configuration not stated),-,0,-,-,-,-
CCN(Cc1ccccc1)c1ccc(/C=N/N=C(N)N)cc1,0,94,0,0,0,0
OCCN(CCO)CC(O)COc1ccc(Br)cc1 (configuration not stated),0,0,0,0,-,0
O=C(Oc1ccc2c(c1)OCO2)c1cc2c(s1)CCC2,0,0,0,0,56,0
CCOc1ccc(NC(=O)CSc2nnc(C)n2CC)cc1,-,0,0,0,-,-
Cc1ccc(-c2cc(C(F)F)n3ncc(C(=O)N4CCc5ccccc54)c3n2)cc1,0,0,0,0,87,0
COc1ccc(-c2nnc(NC(=O)c3ccc(S(=O)(=O)N4CCc5ccccc5C4)cc3)o2)cc1,0,73,0,0,0,0
O=C(Oc1c(CN2CCOCC2)cc(Cl)c2cccnc12)c1ccccc1,0,0,26,0,53,0
Cc1cccc(N2CC(O)(c3cccs3)[N+]3=C2CCCCC3)c1 (configuration not stated),30,0,0,0,0,52
SMILES,Ba/F3 V617F tox,aSyn UTR inh,IEC-6 tox,KLF5 inhibitor,APP 5UTR inh,BaF3 parental
CCOC(=O)C1(CCOC)CCN(C(=O)c2ccccc2-c2cccc(C)c2)CC1,0,0,0,0,0,82
O=C(NCc1ccco1)C1CCN(C(=O)c2ccc([N+](=O)[O-])cc2)CC1,-,0,0,0,-,-
CCOc1ccc(C(=O)Nc2ccc3nc(N4CCN(CC)CC4)cc(C)c3c2)cc1,-,66.5,0,0,-,-
COc1cc2c(cc1OC)C(c1ccccc1N)=NCC2,38,0,0,0,-,47
O=C(/C=C/c1ccco1)Nc1ccc(-c2nc3ccccc3[nH]2)cc1,0,89,0,0,86,0
Cc1ccc(S(=O)(=O)N2CCC(C(=O)OCC(=O)N3CCC(C)CC3)CC2)cc1C,-,0,-,-,-,-
O=C(Cc1ccccc1)NNC(=S)NC(=O)c1cccs1,0,75.4,0,0,-,0
Cc1ccc(-c2nc(SCC(=O)Nc3cc(C)on3)c3c(=O)n(C)c(=O)n(C)c3n2)cc1,-,0,0,0,-,-
CC(=O)c1ccc(N2C(=NC(=O)CCC3CCCC3)SC3CS(=O)(=O)CC32)cc1 (configuration not stated),-,0,0,0,-,-
Cc1ccc(-c2noc(CCC(=O)NCC3CCCO3)n2)cc1 (configuration not stated),0,0,0,0,0,0

# Bioassay records (PubChem BioAssay)
